One may read the AC50 as the concentration giving half of the maximal activity seen.

Calls of active or inactive are those of the source. The calls were made as follows: active = hit-call score of the fitted dose curve at least 0.9, where 1 is the maximum; inactive = score below 0.9.

Six compounds from PubChem BioAssay (EPA / NIEHS) can be followed below.

Read-out in this test: Monokine induced gamma interferon (MIG), CXCL9 (gene 4283)
The test can be described thus: BSK_3C_MIG: BioMAP Diversity Plus: 3C Assay for Monokine induced gamma interferon (MIG) Biomarker Activity (AID 2283021).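 As to AC50: MIG protein level measured by immunoassay in the treated endothelial cultures.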 The following applies: primary human endothelial cells (HUVEC); actives raise or lower the signal. The method, boiled down: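 HUVEC, 3C system; 24 h chemical exposure; MIG by ELISA; bidirectional fit vs DMSO baseline.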
With `CCCCN(CCCC)C(=O)N(CCCC)CCCC`, the AC50 was 12.5 µM (active). On to `C=CC(C)(O)CCC=C(C)C` (stereo unspecified), for which the outcome was inactive. For `CCCCCCC(CO)CCCC` (stereo unspecified), the outcome was inactive. Regarding `CN(C)C(=O)Nc1ccc(Oc2ccc(Cl)cc2)cc1`, the result was inactive. Take `CC(=O)c1c(C)c([N+](=O)[O-])c(C(C)(C)C)c([N+](=O)[O-])c1C`: the outcome was inactive. With `CCCCCC(C=O)=Cc1ccccc1`, the outcome was inactive.
